The values below come from PubChem BioAssay AID463173 (ICCB-Longwood Screening Facility, Harvard Medical School, 2010).

Screen size: about 52,000 compounds; about 1,700 (3.3%) were called active. The list comes from a sample in which actives are over-represented; it also holds similar structures and randomly drawn compounds. Unmarked numbers belong to inactive results. No stated cut-off is given here; in the data, active means survival mostly below about 52% (no sharp cut-off); inactive means mostly above about 56%.

The test system of this test is Wild type. Kind of test: S. aureus survival, RN4220 and DeltatarO strains – OD600, teichoic acid synthesis inhibitors, primary screen (AID 463173). The following applies: S. aureus RN4220 wild type/DeltatarO growth, OD600, 18 h, stronger effect = lower value, screened at 18.75 µg/mL (by protocol).
`COc1ccc(CCNC(=O)c2cc3c(s2)-c2c(C)cccc2OC3)c(OC)c1`: the survival was 103%.

On to `CCOc1cc(C(=O)NCc2nc(-c3cccc(C)c3)no2)cc(OCC)c1OCC`, for which the survival was 89%.

`Cc1c(NC=O)c(=O)n(-c2ccccc2)n1C`: the survival was 107%.

On to `CN(C(=O)c1cc2c(Cl)nc3ccccc3c2s1)c1cccc(C(F)(F)F)c1`, for which the survival is 80%.

In the case of `COc1ccc(N(CC(=O)N2CCN(c3cccc(Cl)c3)CC2)S(=O)(=O)c2c(C)noc2C)cc1`, the survival is 84%.

For `CC1CCN(C(c2ccccc2)c2sc3nc(-c4ccco4)nn3c2O)CC1` (stereo unspecified), the survival is 68%.

As to `COc1ccccc1Cc1nc2ccccc2nc1SCC(=O)N1CCc2ccccc21`, the survival was 49%.

As to `CS(=O)(=O)N1CCC(N2CCN(Cc3ccc(F)cc3)C(=O)C2=O)CC1`, the survival was 81%.

For `COc1ccc(OCC(=O)Nc2ccc(-c3nc4cc(C)c(C)cc4o3)cc2)cc1`, the survival was 77%.

Regarding `CCOC(=O)c1cnc2c(ccc3ccccc32)c1Nc1cccc(OC)c1`, the survival is 68%.

For the compound `Cc1cc(C)c(NC(=O)c2cc(C)nc3c2c(C)nn3-c2cccc(F)c2)c(C)c1`, the survival is 83%.

Consider `CCC(Sc1ncc(S(=O)(=O)c2ccc(Cl)cc2)c(=O)[nH]1)C(=O)Nc1ccc(OC)cc1` (stereo unspecified), for which the survival is 96%.

`CCc1cccc(NC(=O)CSc2ncc3c(n2)-c2cc(Cl)ccc2N(C)S3(=O)=O)c1`: the survival is 65%.

Regarding `Cc1ccc(-c2n[nH]c3c2C(c2cccc(O)c2)N(c2ccc(C(=O)O)cc2)C3=O)cc1` (stereo unspecified), the survival was 98%.

As to `CCOc1ccc(CCNC(=O)c2csc3c2CCCCC3)cc1`, the survival is 81%.

Consider `Cc1ccc(NC(=O)CN2C(=O)COc3ccc(S(=O)(=O)N4CCCCC4)cc32)cc1N(C)C`, for which the survival is 106%.

Take `Cc1cccc(-c2nc(SCc3ccc(Br)cc3)n3[nH]c(=O)cc3n2)c1`: the survival was 83%.

`COC(=O)c1ccccc1NC(=O)c1cnc2c(-c3cccc(C)c3)c(C)nn2c1C`: the survival was 133%.

For `Cc1cncn1CCc1nc2c3ccccc3nc(SCC(=O)Nc3cccc(Cl)c3)n2n1`, the survival was 80%.

For the compound `CN(C)S(=O)(=O)c1ccc(S(=O)(=O)N2CCC(c3nc4c(nnn4Cc4cccc(F)c4)c(=O)[nH]3)CC2)cc1`, the survival is 113%.

With `CCc1ccccc1NC(=O)CSc1nnc2ccc3ccccc3n12`, the survival was 80%.

`CCOC(=O)CC(N)c1ccc2c(c1)OCO2` (stereo unspecified): the survival is 111%.

For `CCOC(=O)C1CCCN(C(=O)Cn2ncc3c4ccccc4n(Cc4ccccc4)c3c2=O)C1` (stereo unspecified), the survival was 121%.

Take `CCOC(=O)c1cc(-c2ccc(OC)c(S(=O)(=O)NCc3ccccc3Cl)c2)on1`: the survival was 79%.

In the case of `Cn1nnnc1SCCNCc1ccc(OCc2ccc(Cl)cc2)cc1`, the survival is 68%.

In the case of `COc1ccc(-n2ncc3c2ncn2nc(-c4ccc(Cl)cc4Cl)nc32)cc1`, the survival is 92%.

For `COc1ccc(C(=O)CC2(O)C(=O)N(Cc3ccccc3)c3ccc(Br)cc32)cc1` (stereo unspecified), the survival was 57%.

On to `CCCCc1nc2ccccc2n2c(-c3ccc(OC)cc3)c3c(=O)n(C)c(=O)n(C)c3c12`, for which the survival is 52%.

Take `Cc1nnc(SCC(=O)N(C2CCCCC2)C2CCCCC2)[nH]c1=O`: the survival is 117%.

On to `Cc1ccc2[nH]c(CSc3nnc(NC(=O)c4ccccc4C)s3)cc(=O)c2c1`, for which the survival is 72%.

Regarding `COC(=O)c1ccccc1NC(=O)c1cc(-c2ccc(Cl)cc2)on1`, the survival is 71%.

Turning to `Cc1ccc(-c2nonc2NC(=O)c2ccco2)cc1C`, the survival is 79%.

Consider `CCCc1oc(C(=O)O)cc1CN1CCOCC1`, for which the survival is 117%.

As for `COC(=O)c1c(NC(=O)CCCOc2ccccc2C)sc2c1CCC2`, the survival was 4% (active).

In the case of `COC(=O)c1c(NC(=O)CCCOc2ccc(C)cc2)sc2c1C(C(=O)OC)CC2` (stereo unspecified), the survival is 1% (active).

For the compound `Cc1ccc(Cl)cc1N1CCN(CCCNC(=O)c2nnc(Cc3cccc(Cl)c3)o2)CC1`, the survival is 12% (active).

Regarding `CCCCc1nc2c(nnn2Cc2ccccc2)c(=O)[nH]1`, the survival is 104%.

Consider `COc1cc2c(cc1NC(=O)C(C)Oc1ccc(Cl)cc1Cl)oc1ccccc12` (stereo unspecified), for which the survival is 49%.

As for `Cc1ccc(NC(=O)C(=O)NCC(c2ccc3c(c2)OCO3)N2CCOCC2)cc1C` (stereo unspecified), the survival was 45%.

As to `COc1ccccc1CNC(=O)CCC1N=C2c3ccccc3N=C(SCc3ccc(C)cc3)N2C1=O` (stereo unspecified), the survival is 118%.

`CCOC(=O)c1cccc(NC(=O)CCCn2c(C)c3cnn(-c4ccccc4)c(=O)c3c2C)c1`: the survival is 77%.

As to `Cc1ccc(C(C)C)c(OCC(=O)Nc2ccc(C(=O)OC3CCCCC3)cc2)c1`, the survival is 6% (active).

As for `Cc1cccc(N2CCN(C(c3ccc(F)cc3)c3nnc(-c4ccccc4)o3)CC2)c1C` (stereo unspecified), the survival was 28%.

As to `Cc1ccc(CSc2nc(-c3ccc(C(C)(C)C)cc3)nc3cc(=O)[nH]n23)cc1`, the survival was 113%.

In the case of `CCCn1c(SCC(=O)c2ccc3c(c2)OCCO3)nnc1-c1ccco1`, the survival is 100%.

For `Cc1ccc(Sc2c(C)nn(-c3ccccc3)c2OC(=O)CC(C)C)cc1`, the survival is 45%.

Regarding `CCN(C(=O)c1cc2cc3ccc(OC)cc3nc2o1)c1cccc(C)c1`, the survival is 0% (active).

For the compound `c1ccc(N(c2ccccc2)c2nc(-n3nnc4ccccc43)nc(-n3nnc4ccccc43)n2)cc1`, the survival was 103%.

On to `CCC(=O)C1=C(c2ccccc2)N(C(=O)CC)n2c(nnc2-c2ccccc2)S1`, for which the survival is -6% (active).

With `CCCn1cc(S(=O)(=O)c2ccccc2)c(=O)c2cc(F)c(N3CCCC(C)C3)cc21` (stereo unspecified), the survival was 71%.

Turning to `CCOC(=O)c1c(-c2ccccc2)oc2ccc(NS(=O)(=O)c3ccccc3)cc12`, the survival is 7% (active).

Consider `COc1ccccc1N1CCN(C(=O)c2nc(-c3ccc(C)cc3)n3c2CCCCC3)CC1`, for which the survival was 85%.

As for `COCCn1c(SCC(=O)c2ccccc2)nc2cc(C(=O)NC3CCCC3)ccc2c1=O`, the survival was 76%.

For the compound `COc1ccc(CNC(=O)CCCn2ccc3cc(S(=O)(=O)N4CCCC4)ccc32)cc1`, the survival was 75%.

In the case of `COCCn1c(SCC(=O)c2c[nH]c3ccccc23)nc2cc(C(=O)NCC(C)C)ccc2c1=O`, the survival is 73%.

For the compound `Cc1ccc(NC(=O)CCc2c(C)nc3nc(C)nn3c2C)c(Cl)c1`, the survival is 70%.

Consider `CCN1CCN(c2cc(C)c3cc(NC(=O)c4ccc(OC)c(OC)c4)ccc3n2)CC1`, for which the survival is 65%.

Consider `Cc1ccc(C(C)C)c(OCC(=O)Nc2cccc(NC(=O)c3ccco3)c2)c1`, for which the survival was 12% (active).

`CCc1ccccc1NC(=O)c1sc2nc3n(c(=O)c2c1C)CCC3`: the survival is 90%.

In the case of `CCCCN(CC)CCNC(=O)c1cn(CCOC)c(=O)c2c1c1ccccc1n2C`, the survival is 89%.

Turning to `Cc1ccc(CN2C(=O)CN(C3CCC(C)CC3)C(=O)C2c2ccc(F)cc2)cc1` (stereo unspecified), the survival was 119%.

Regarding `Cc1ccc(S(=O)(=O)C(CNC(=O)c2ccc(F)c(F)c2)c2ccco2)cc1` (stereo unspecified), the survival is -6% (active).

In the case of `O=C1CCCC2=C1C(c1ccc3c(c1)OCO3)c1c([nH]c(=O)[nH]c1=O)N2` (stereo unspecified), the survival is 111%.

Turning to `O=C(NCc1ccccc1Cl)c1ccc(CSCc2ccccc2Cl)o1`, the survival is 66%.

On to `COCCCNC(=O)CSC1=Nc2ccccc2C2=NC(CCC(=O)NCc3ccccc3OC)C(=O)N12` (stereo unspecified), for which the survival is 73%.

As for `CCOc1ccccc1NC(=O)CSc1nc(-c2cccs2)cc(C(F)(F)F)n1`, the survival is 83%.

Take `Cn1c(-c2ccccc2)nc2cc(N)ccc21`: the survival was 105%.

For the compound `CCCCN1CC(c2nc3ccccc3n2CCCCOc2ccccc2C)CC1=O` (stereo unspecified), the survival was 15% (active).

In the case of `COc1ccc(OC)c(CNC(=O)c2cc(=O)[nH]c3ccc(S(=O)(=O)N4CCCCC4C)cc23)c1` (stereo unspecified), the survival was 1% (active).

With `COc1ccc(-c2nnn(CC(=O)N(CC3CCCO3)C(C(=O)NC3CCCCC3)c3cccs3)n2)cc1` (stereo unspecified), the survival is 103%.

Consider `COc1cc(C(=O)Nc2nonc2-c2ccc(Cl)cc2)cc(OC)c1OC`, for which the survival is 94%.

As for `Cn1nc(C(=O)NCCc2ccc(Cl)cc2)c2c1-c1ccccc1SC2`, the survival is 82%.

`COc1ccc(OC)c(NC(=O)CSC2=Nc3ccccc3C3=NC(CCC(=O)NCc4ccccc4)C(=O)N23)c1` (stereo unspecified): the survival is -3% (active).

For `Cc1ccc(-c2cc(C(=O)Oc3ccccc3Cl)no2)cc1C`, the survival is -6% (active).

For `O=C(c1cnc(N2CCCCC2)c2ccccc12)N1CCN(c2cccc(Cl)c2)CC1`, the survival was 68%.

For `CCOC(=O)c1cc(-c2ccc(OC)cc2)nn1Cc1ccccc1`, the survival is 10% (active).

With `COc1ccc(-c2nn(-c3ccccc3)cc2C(=O)Nc2ccccc2OC)cc1`, the survival was 3% (active).

Turning to `Cn1c(=O)c2c(nc(Oc3ccccc3)n2Cc2c(Cl)cccc2Cl)n(C)c1=O`, the survival is 73%.

Take `O=C(COc1ccccc1)NCc1ccc2c(c1)CCN2C(=O)c1ccc(Cl)cc1`: the survival is 82%.

On to `Cc1ccc(NC(=O)C(Cc2ccccc2)n2cccc2)cc1` (stereo unspecified), for which the survival was 96%.

Turning to `COC(=O)c1ccc([C@@H]2Nc3c(C)cc(C)cc3[C@@H]3C=CC[C@@H]32)cc1`, the survival was 87%.

On to `CCCCS(=O)(=O)c1oc(-c2cccs2)nc1S(=O)(=O)c1ccccc1`, for which the survival is 0% (active).

With `O=C(COc1ccccc1Cl)N(Cc1ccco1)Cc1ccco1`, the survival is 81%.

`COCCCn1c(SCc2ccccc2F)nc2c(sc3ccccc32)c1=O`: the survival was 98%.

In the case of `COc1ccc(C(CC(=O)Nc2cccc(C)c2C)N2Cc3ccccc3C2=O)cc1` (stereo unspecified), the survival is 68%.

Take `CCN1CCN(CC2CCCCC2)CC1`: the survival was 102%.
